Source: PubChem BioAssay
esBAF inh – SWI/SNF esBAF complex inhibition | mouse ES cells, Bmi1-luciferase knock-in reporter, 24 h; 100% = twice the neutral-well signal | reporter increase, % at 12.5 µM | hit rate 2% among 350,000 | AID 602393; in the data active means activation above about 40%; inconclusive means no clear call, values can overlap the other calls;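 further: 0% = median of the plate's neutral control wells and 100% = double that signal; a rise in the Bmi1 reporter signal indicates esBAF inhibition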
Vif inh – HIV Vif inhibition | AID 602346 | hit rate 0.35% among 340,000 | inhibition, % at 7.49 µM | HEK293T cells, Vif self-association by quenched fluorescence, imaging, 24 h; in the data active means inhibition above about 50%, passing the limit was not always enough; inconclusive means no clear call, values can overlap the other calls; inactive means below about 31%
HSF-1 act – increases HSF-1 driven luciferase reporter signal; activation, % at 9 µM; NIH3T3-HGL HSF-1 luciferase reporter, MG132, 8 h; 100% = twice DMSO control signal; hit rate 1.7% among 300,000; AID 504408;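 active means mean replicate activation of at least 50% with a set share of replicates each reaching 50%; inconclusive means only one of those two conditions met; inactive means mean below 50% and too few replicates reaching it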;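 further: 0% = median of the neutral control wells and 100% = twice that signal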
HSF1 inh – HSF1 inhibition; activity change, negative = inhibition, % at 7.5 µM (by protocol); hit rate 0.77% among 300,000; AID 2098; NIH3T3-HGL HSE-luciferase, MG132-induced, luminescence 8 h; active compounds read low;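 active means more than half of replicate wells show activity change below -50%, luminescence cut by over half; inconclusive means some wells, but at most half, below -50%; inactive means no replicate well below -50%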;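 further: luciferase reports HSF-1 transcriptional activity via heat shock element; 0% = median of DMSO wells and -100% = zero luminescence signal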
Numbers without * were called inactive; ? = inconclusive; . = not tested or not shown. In the library only some 3.4% were active in any assay of this set; here they are far more common.

SMILES | esBAF inh | Vif inh | HSF-1 act | HSF1 inh
Cc1noc(C)c1NC(=O)N(C)C[C@H]1Oc2ccc(NS(=O)(=O)c3ccc(F)cc3)cc2C(=O)N([C@@H](C)CO)C[C@@H]1C | -2 | . | . | .
O=S(=O)(c1ccc(Cl)cc1)c1snnc1-c1ccccc1 | 13 | 94* | 66* | 33
COc1ccccc1S(=O)(=O)N[C@H]1CC[C@@H](CCNC(=O)C2CCCC2)O[C@H]1CO | 4 | . | . | .
Cc1ccc(-c2csc(NC(=O)c3ccc(S(=O)(=O)N4CCc5ccccc54)cc3)n2)cc1 | 10 | -21 | -66 | -56*
COc1ccc(-c2cc(-c3ccccc3)c(C#N)c(S(C)=O)n2)cc1 (centres undefined) | -1 | 10 | 146* | 119
CN1c2ccc(-c3ccccc3)cc2[C@@H]2[C@@H](CCN2C(=O)CN2CCOCC2)[C@@H]1CO | 5 | . | . | .
Cc1cc(C(=O)CN2C(=O)NC(CC(C)C)C2=O)c(C)n1C1CC1 (centres undefined) | 43* | 11 | . | .
O=C(O/N=C(\c1ccccc1)c1ccccn1)c1ccc(Cl)c(Cl)c1 | . | 12 | 62* | 15
C[C@H]1CN([C@@H](C)CO)C(=O)c2cccc(NS(=O)(=O)c3ccccc3)c2O[C@@H]1CN(C)Cc1ccccc1 | -5 | . | . | .
Cc1ccc(OCc2cc(C(=O)N3CC4C[C@@H]5CC3C[C@H](C4)C5)no2)cc1C | 52* | -10 | 33 | 31
COc1ccc(C(=O)c2ccccc2O)c(O)c1 | 15 | -9 | . | .
O=C(CCNc1ccc(Br)cc1)c1cccc([N+](=O)[O-])c1 | . | 2 | 66* | 32
Cc1nc(SC(C)C(=O)NCC2CCCO2)c2cc(-c3ccccc3)sc2n1 (centres undefined) | . | -24 | 71* | 53
Cc1nc(N)sc1C(=O)N/N=C/c1ccccc1[N+](=O)[O-] | . | -7 | 34 | 31
CC1CCN(C(=O)CSc2nc3c(cnn3-c3ccc(Cl)cc3)c(=O)[nH]2)CC1 | 4 | 9 | -89 | -86*
Cc1ccc(-c2ccc([C@@H]3[C@@H](CO)N4CCCCN(C(=O)c5ccc(F)cc5)C[C@@H]34)cc2)cc1 | 7 | . | . | .
COc1ccc(CNC(=O)C[C@H]2C[C@H]3c4cc(NC(=O)CC5CC5)ccc4O[C@H]3[C@H](CO)O2)cc1 | -1 | . | . | .
CCn1cc(C2=NOC(C(=O)Nc3ccc4c(c3)OCO4)C2)c(C)n1 (centres undefined) | 3 | -6 | -4 | 5
Nc1nc(Br)c2ccccc2c1-c1ccccc1 | 15 | 11 | -3 | 2
CCCCNC(=O)c1c(CSc2ccc(Cl)cc2)noc1C(=O)NCc1ccccc1 | -3 | 2 | -2 | 6
CCOC(=O)c1[nH]c2ccc(F)cc2c1NC(=O)c1ccccc1C(=O)O | 54* | 10 | 12 | 3
Cc1sc2ncnc(NCCc3ccc(S(N)(=O)=O)cc3)c2c1C | -20 | ? | -61 | -51*
C[C@H]1CN([C@@H](C)CO)C(=O)c2cc(NS(=O)(=O)c3cccs3)ccc2O[C@H]1CN(C)Cc1ccc2c(c1)OCO2 | -7 | . | . | .
O=C(Nc1ccc2nc(-c3cccs3)[nH]c2c1)c1cccs1 | . | -7 | 21 | 22
C=CCSC1=NNC(c2ccc(C(C)(C)C)cc2)=NN1 | 63* | 18 | -20 | 6
SMILES | esBAF inh | Vif inh | HSF-1 act | HSF1 inh
COc1ccc(C2c3c(ncn(Cc4ccco4)c3=N)Oc3ccc4ccccc4c32)cc1 (centres undefined) | -4 | 7 | 69* | 18
Cn1nnc(-c2ccc(OCc3ccccc3F)cc2)n1 | 3 | -9 | 56* | 23
C/C=C/c1ccc2c(c1)O[C@H](CN(C)C(=O)Nc1ccc(C(F)(F)F)cc1)[C@H](C)CN([C@H](C)CO)S2(=O)=O | -2 | . | . | .
O=C(CSc1nnc(-c2ccc(Br)o2)n1Cc1ccccc1)c1ccccc1F | -2 | -10 | 72* | 32
O=C(c1c(F)cccc1F)N1CCCC(c2nc(-c3cccs3)no2)C1 (centres undefined) | 81* | -14 | 37 | 13
CN(C)Cc1c(O)ccc2c(=O)c(-c3ccc(Cl)cc3)coc12 | 64* | -2 | 19 | 13
O=C(/C=C/c1cccs1)c1ccc(N2CCOCC2)cc1 | 52* | 14 | -48 | -37
COc1ccc2nc(N3CCC(C)CC3)c(C#N)cc2c1 | 64* | -1 | 48 | 48
O=C([C@@H]1[C@@H](CO)[C@@H]2Cn3c(cccc3=O)[C@@H]2N1Cc1ccncc1)N1CCCCC1 | -4 | . | . | .
CCCn1cnc2c(SCc3ccccc3F)nc(N)nc21 | 53* | 3 | . | .
Cc1ccccc1C(=O)N1N=C(c2ccc(NS(C)(=O)=O)cc2)CC1c1cccs1 (centres undefined) | 0 | -3 | -7 | -1
CCOC(=O)c1c(NC(=O)c2ccco2)n(C2CCCCC2)c2nc3ccccc3nc12 | . | 4 | 78* | 50
CC(/C=N/NC(=O)Cc1cccs1)=C\c1ccccc1 | . | 17 | 122* | 60
C[C@@H]1CN([C@@H](C)CO)C(=O)c2cc(-c3ccc(C#N)cc3)cnc2O[C@H]1CN(C)Cc1cccnc1 | -10 | . | . | .
N#Cc1cc2c(nc1SCC(=O)Nc1sc3c(c1C#N)CCC3)CCC2 | -1 | . | 21 | 13
COc1ccc(Nc2oc(-c3ccc(OC)cc3)nc2C#N)cc1 | . | 9 | 68* | 53
CC1=NN(C(N)=S)C(=O)C1N=Nc1ccc(Cl)cc1Cl (centres undefined) | 79* | 1 | 31 | 13
COc1ccccc1NC(=O)C(C)OC(=O)/C=C/c1ccc2ccccc2n1 (centres undefined) | . | 2 | 63* | 20
O=C(NCCCCc1ccccc1)c1cccc(NC(=O)c2ccccc2)c1 | 3 | . | . | .
Brc1ccc2[nH]c3c(N4CCc5ccccc5C4)ncnc3c2c1 | . | . | 58* | 44
CCN1[C@@H]2c3ccc(-c4ccccc4OC)c(=O)n3C[C@@H]2[C@@H](CO)[C@@H]1C(=O)NCc1ccc(F)cc1 | 6 | . | . | .
O=C(Cc1ccc(Br)cc1)N1CCN(c2ccccc2O)CC1 | 50* | -9 | 24 | 18
COc1ccc(CCNC(=O)c2ccc3ccccc3n2)cc1OC | -5 | -4 | 5 | -7
COc1ccccc1CNC(=O)C[C@H]1C=C[C@@H](NC(C)=O)[C@@H](CO)O1 | 5 | . | . | .
Cc1cccc(-n2ncc3c(N4CCC5(CC4)OCCO5)ncnc32)c1 | 54* | 13 | 19 | 10
SMILES | esBAF inh | Vif inh | HSF-1 act | HSF1 inh
O=C(Nc1cc(-c2ccccc2)[nH]n1)c1ccc(Cl)cc1 | 59* | -2 | ? | 10
O=C1CCCC/C1=C\Nc1ccc(Cl)cn1 | 44* | . | -3 | 4
CCN(CCCNC(=O)CNC(=O)c1nn(-c2ccc(OC)cc2OC)c(=O)c2ccccc12)c1cccc(C)c1 | . | -7 | 61* | 59
Cc1cccc(C)c1NC(=O)CSc1nnc(Cn2nnc(-c3ccccc3)n2)n1-c1ccccc1 | 11 | -3 | 74* | 66
O=C(COc1cccnc1[N+](=O)[O-])Nc1cc(Cl)ccc1Cl | 48* | 6 | . | .
CC1=C/C(=C\c2ccc(Br)o2)C(=O)O1 | . | 2 | 18 | -2
Cc1nn(-c2ccccc2)c(C)c1C(=O)Oc1ccccc1 | 62* | -4 | 30 | 2
CO[C@@H]1CN(C)C(=O)c2cc(NC(=O)Nc3ccccc3Cl)ccc2OC[C@@H](C)N(C)C[C@H]1C | -1 | . | . | .
CCCN(C)C[C@H]1OCCCC[C@H](C)Oc2ccc(NC(=O)Nc3cccc4ccccc34)cc2C(=O)N([C@@H](C)CO)C[C@H]1C | -1 | . | . | .
CC(C)NC(=O)N(C)C[C@H]1Oc2ccc(NC(=O)Cc3cn(C)c4ccccc34)cc2CC(=O)N([C@@H](C)CO)C[C@@H]1C | -3 | . | . | .
COc1ccc(CNC(=O)COC(=O)c2cc(S(=O)(=O)N3CCOCC3)ccc2O)cc1OC | 11 | 51* | . | .
CC(C)N=c1scc(-c2cccs2)n1/N=C/c1ccc(O)c(O)c1O | . | 17 | . | .
